Unmarked numbers belong to inactive results. For some assays here: Results with a measured potency or affinity are listed apart. Activity calls are given as the source filed them. Unless noted, no rule for the calls is given here.
Columns and labels:
[1] = antimalarial activity against Dd2 strain (AID 2302;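 active = growth inhibition above 50% at the single 2 µM test dose, taken to imply half-maximal potency below 2 µM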;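 also: 0% = DMSO untreated growth and 100% = chloroquine plus artemisinin killed control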); conditions: P. falciparum Dd2 in RBCs, LDH growth readout, 72 h; at 2 µM; stronger effect = higher value
[2] = human hepatoma cell viability loss – ATP luminescence, cytotoxicity control for P. falciparum antimalarial project, primary screen (AID 2303;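 active = inhibition above 50%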;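 also: 0% = DMSO wells and 100% = digitonin-killed cells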); conditions: HepG2 viability, 24-48 h, at 10 µM, stronger effect = higher value
[3] = biological target: L-lactate dehydrogenase (Plasmodium falciparum (isolate CDC / Honduras)) (UniProt Q27743); assay: PfLDH activity inhibition – cell lysate, 3D7 strain, counter-screen for P. falciparum growth inhibition project (AID 2304);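 also: 0% = vehicle and 100% = reference inhibitor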; conditions: P. falciparum 3D7 crude extract, LDH APAD/NBT absorbance; at 2 µM; stronger effect = higher value
Chain of L-lactate dehydrogenase (Plasmodium falciparum (isolate CDC / Honduras)) (Q27743 whole entry, looked up): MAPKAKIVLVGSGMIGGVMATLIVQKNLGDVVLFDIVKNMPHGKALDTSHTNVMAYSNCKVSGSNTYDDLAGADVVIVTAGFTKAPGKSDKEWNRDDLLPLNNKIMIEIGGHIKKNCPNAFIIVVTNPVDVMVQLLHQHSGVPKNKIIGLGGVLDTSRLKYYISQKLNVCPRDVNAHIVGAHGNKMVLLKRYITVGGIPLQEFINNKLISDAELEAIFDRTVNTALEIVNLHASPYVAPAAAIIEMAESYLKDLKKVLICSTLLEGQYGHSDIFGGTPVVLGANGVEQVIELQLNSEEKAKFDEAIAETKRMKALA

[4] = inhibition of 3D7 malaria parasite growth – strain 3D7 (AID 2306);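 also: 0% = DMSO wells and 100% = chloroquine plus artemisinin control wells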; conditions: P. falciparum 3D7 erythrocytic growth, LDH absorbance, 72 h; at 2 µM; stronger effect = higher value
[5] = biological target: Calcium-dependent protein kinase 1 (Plasmodium falciparum (isolate 3D7)) (UniProt P62344); assay: PfCDPK1 kinase inhibitors, biochemical, TCAMS library (AID 1159585; cut-off not given, nearly all actives have IC50 up to about 0.98 µM;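 also: inhibitors leave more ATP so luminescence rises with inhibition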); conditions: recombinant PfCDPK1, Kinase-Glo ATP depletion luminescence
Chain of Calcium-dependent protein kinase 1 (Plasmodium falciparum (isolate 3D7)) (P62344 whole entry, looked up): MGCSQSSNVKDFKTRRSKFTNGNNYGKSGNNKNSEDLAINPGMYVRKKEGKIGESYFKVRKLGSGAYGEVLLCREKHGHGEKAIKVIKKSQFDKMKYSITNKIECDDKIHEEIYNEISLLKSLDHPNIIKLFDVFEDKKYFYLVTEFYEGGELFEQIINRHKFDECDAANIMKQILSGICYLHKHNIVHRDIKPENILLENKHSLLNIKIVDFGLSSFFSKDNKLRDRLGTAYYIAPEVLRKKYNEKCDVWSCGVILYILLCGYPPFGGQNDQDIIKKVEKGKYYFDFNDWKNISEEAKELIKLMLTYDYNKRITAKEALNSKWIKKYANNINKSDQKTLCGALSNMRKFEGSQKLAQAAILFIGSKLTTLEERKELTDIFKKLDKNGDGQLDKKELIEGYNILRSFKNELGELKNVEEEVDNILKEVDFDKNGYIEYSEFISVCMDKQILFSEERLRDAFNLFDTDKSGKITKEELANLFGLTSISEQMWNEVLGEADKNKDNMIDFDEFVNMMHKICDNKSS

[6] = biological target: Plasmodium falciparum protein kinase 6 (PK6, PF3D7_1337100) (UniProt Q8IDW1); assay: PfPK6 kinase inhibitors, biochemical, TCAMS library (AID 1159586); conditions: recombinant PfPK6, Kinase-Glo ATP depletion luminescence
Chain of Plasmodium falciparum protein kinase 6 (PK6, PF3D7_1337100) (Q8IDW1 1-305): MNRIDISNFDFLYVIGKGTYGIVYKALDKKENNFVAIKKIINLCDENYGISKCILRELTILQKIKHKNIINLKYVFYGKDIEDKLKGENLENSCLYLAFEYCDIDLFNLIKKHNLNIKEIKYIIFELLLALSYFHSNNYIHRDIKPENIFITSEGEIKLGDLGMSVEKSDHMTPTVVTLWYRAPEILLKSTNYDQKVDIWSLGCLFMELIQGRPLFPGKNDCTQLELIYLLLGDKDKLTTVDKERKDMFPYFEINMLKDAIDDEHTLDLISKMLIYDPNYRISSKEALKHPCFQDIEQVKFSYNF

[7] = biological target: Protein kinase 7 (PK7), Plasmodium falciparum 3D7 (PF3D7_0213400) (UniProt Q7YTF7); assay: inhibition of Plasmodium PK7 catalytic activity – biochemical, TCAMS antimalarial set, Kinase-Glo luminescence (AID 1159587); conditions: recombinant PfPK7, Kinase-Glo ATP depletion luminescence
Chain of Protein kinase 7 (PK7), Plasmodium falciparum 3D7 (PF3D7_0213400) (Q7YTF7 1-343): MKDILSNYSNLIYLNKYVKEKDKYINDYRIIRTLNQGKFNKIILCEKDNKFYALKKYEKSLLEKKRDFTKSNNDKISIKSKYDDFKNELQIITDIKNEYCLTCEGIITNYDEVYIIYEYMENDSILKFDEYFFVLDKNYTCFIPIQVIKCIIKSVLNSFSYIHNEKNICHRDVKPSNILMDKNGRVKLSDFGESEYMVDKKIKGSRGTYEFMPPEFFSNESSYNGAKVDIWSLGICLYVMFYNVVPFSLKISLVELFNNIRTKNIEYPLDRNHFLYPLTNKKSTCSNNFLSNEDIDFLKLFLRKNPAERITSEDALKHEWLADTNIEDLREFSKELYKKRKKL

[8] = biological target: Calcium-dependent protein kinase 4 (Plasmodium falciparum (isolate 3D7)) (UniProt Q8IBS5); assay: PfCDPK4 kinase inhibitors, biochemical, TCAMS library (AID 1159588; cut-off not given, nearly all actives have IC50 up to about 0.91 µM); conditions: recombinant PfCDPK4, Kinase-Glo ATP depletion luminescence
Chain of Calcium-dependent protein kinase 4 (Plasmodium falciparum (isolate 3D7)) (Q8IBS5 whole entry, looked up): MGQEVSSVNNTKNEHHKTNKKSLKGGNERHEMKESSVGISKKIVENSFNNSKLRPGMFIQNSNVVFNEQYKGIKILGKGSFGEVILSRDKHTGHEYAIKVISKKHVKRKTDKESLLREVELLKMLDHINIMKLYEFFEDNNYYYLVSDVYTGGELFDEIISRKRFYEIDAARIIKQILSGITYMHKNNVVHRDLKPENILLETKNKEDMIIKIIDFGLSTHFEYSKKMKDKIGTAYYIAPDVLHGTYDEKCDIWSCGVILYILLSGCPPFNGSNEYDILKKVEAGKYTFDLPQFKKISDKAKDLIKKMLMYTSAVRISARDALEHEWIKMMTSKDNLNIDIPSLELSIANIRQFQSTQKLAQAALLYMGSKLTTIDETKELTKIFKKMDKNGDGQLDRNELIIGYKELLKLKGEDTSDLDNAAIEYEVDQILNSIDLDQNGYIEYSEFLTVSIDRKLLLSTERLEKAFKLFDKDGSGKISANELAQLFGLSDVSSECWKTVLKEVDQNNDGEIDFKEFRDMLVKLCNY

| Structure (SMILES) | growth inhibition [1] | inhibition [2] | inhibition [3] | growth inhibition [4] | outcome [5] | outcome [6] | outcome [7] | outcome [8] |
| --- | --- | --- | --- | --- | --- | --- | --- | --- |
| COc1ccc(-c2cccc(NC(=O)c3ccc(C#N)cc3)c2)cc1CN1CCCN(C)CC1 | 89% (active) | 22% | -3% | 101% (active) | inactive | inactive | inactive | inactive |
| CCC(C)OC(=O)C1=C(C)NC2=C(C(=O)CC(c3ccc(OC)c(OC)c3)C2)C1c1cccc(O)c1 (configuration not stated) | 98% (active) | -8% | 0% | 100% (active) | inactive | inactive | inactive | inactive |
| O=S(=O)(c1ccc(Oc2ccccc2)cc1)N(CCC(O)(C(F)(F)F)C(F)(F)F)Cc1cccc(O)c1 | 99% (active) | -13% | 5% | 102% (active) | inactive | inactive | inactive | inactive |
| O=C(N[C@@H](Cc1ccccc1)C(=O)NC1CCCc2ccccc21)c1ccc(O)c(-c2cccc(C(F)(F)F)c2)c1 (some centres not stated) | 41% | -2% | -1% | 91% (active) | inactive | inactive | inactive | inactive |
| CCSc1ccccc1CON1C(N)=NC(N)=NC1(C)C | 10% | 62% (active) | -3% | 96% (active) | inactive | inactive | inactive | inactive |
| CN(CCCCN)Cc1ccc(-c2ccc(Cl)cc2)cc1 | 20% | 96% (active) | 3% | 97% (active) | inactive | inactive | inactive | inactive |
| CCOc1cc(NCCCNc2ncc([N+](=O)[O-])cc2C)nc2ccccc12 | 64% (active) | 10% | 2% | 84% (active) | inactive | inactive | inactive | inactive |
| COc1cc(C)ccc1N1CCN(CCCCNC(=O)c2ccc(NC(=O)c3ccc(Cl)cc3)cc2)CC1 | 31% | 30% | 4% | 99% (active) | inactive | inactive | inactive | inactive |
| COc1cc(NC(=O)C(c2ccc(Cl)cc2)C(C)C)cc(OC)c1 (configuration not stated) | 98% (active) | 5% | -3% | 99% (active) | inactive | inactive | inactive | inactive |
| N#Cc1cncc(-c2nc3c(N4CCC(Cc5ccccc5)CC4)cccc3n2CCNCc2ccccc2)c1 | 99% (active) | 2% | -1% | 99% (active) | inactive | inactive | inactive | inactive |
| CC(C)(C)C1CC(=O)C[C@@H]2C(=O)N(c3ccc(Br)cc3)C(=O)[C@H]12 (some centres not stated) | 7% | -2% | 1% | 94% (active) | inactive | inactive | inactive | inactive |
| CC(=O)Nc1cccc(C(=O)Nc2cccc(-c3cccc(-c4nc5ccc(F)cc5[nH]4)c3)c2)c1 | 44% | 51% (active) | -5% | 101% (active) | inactive | inactive | inactive | inactive |
| Fc1cc(CN2CCCC2)ccc1OCCCN1CCN(c2cccc(Cl)c2Cl)CC1 | 15% | 67% (active) | -1% | 82% (active) | inactive | inactive | inactive | inactive |
| CCN1CCC(N(Cc2ccc(-c3ccc(C(F)(F)F)cc3)cc2)C(=O)Cn2c(CCc3cccc(F)c3F)cc(=O)c3c2CCC3)CC1 | 85% (active) | 49% | -1% | 89% (active) | inactive | inactive | inactive | inactive |
| Cc1ncc(CN2CCC(C(=O)Nc3ccc(-c4nc5ccccc5o4)cc3)CC2)s1 | 92% (active) | -14% | 1% | 82% (active) | inactive | inactive | inactive | inactive |
| CCOc1cc(C)ccc1N(C1CCN(CCCCNC(=O)c2ccc(-c3ccc(C(F)(F)F)cc3)cc2)CC1)S(=O)(=O)c1ccccc1 | 85% (active) | 14% | -4% | 88% (active) | inactive | inactive | inactive | inactive |
| CN(C)CCOc1cc(NC(=O)Nc2ccc(-c3ccncc3)c(Cl)c2)ccc1I | 100% (active) | 43% | 4% | 101% (active) | inactive | inactive | inactive | inactive |
| CCc1ccc(CN2CCC(NC(=O)c3ccc(-c4ccc(N(C)C)cc4)s3)CC2)cc1 | 44% | 52% (active) | -4% | 84% (active) | inactive | inactive | inactive | inactive |
| COc1cc(COc2c(C)nc(N)nc2N)cc(OC)c1OC | -5% | 7% | -9% | 100% (active) | inactive | inactive | inactive | inactive |
